In PubChem BioAssay AID1159580 (chemical genetic matrix, 2015):
The campaign covered roughly 5,500 compounds. About 2,000 (36%) were called active. Inconclusive results (about 18%) are left out. Rule as the data show it: active = normalized growth mostly below about 0.91 (no sharp cut-off); inconclusive = no clear call, values can overlap the other calls; inactive = mostly above about 0.92. The list shows a part of the results.

Assay: chemical genetic growth profiling, strain panel (AID 1159580);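 also: tested at 20 µM; growth read once vehicle control cultures reached saturation at 30 °C; 1 = growth at the plate median or of vehicle wells; lower values mean less growth of the strain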
Conditions: growth OD

Measured: normalized growth

CC(=O)Nc1ccc(OC(=O)c2ccccc2O)cc1
inactive: S. cerevisiae deletion strains, locus YJR066W, strain TOR1, active compounds read low 0.929 | S. cerevisiae deletion strains, locus YKL068W, active compounds read low 0.96 | S. cerevisiae deletion strains, locus YKL085W, strain MDH1 (second series), active compounds read low 0.95 | S. cerevisiae deletion strains, locus YKL085W, strain MDH1, active compounds read low 0.95 | S. cerevisiae deletion strains, locus YKL160W, strain elf1, active compounds read low 0.978 | S. cerevisiae deletion strains, locus YKL190W, strain CNB1, active compounds read low 0.987 | S. cerevisiae deletion strains, locus YKR026C, strain gcn3, active compounds read low 0.965 | S. cerevisiae deletion strains, locus YKR091W, strain srl3, active compounds read low 0.962 | S. cerevisiae deletion strains, locus YLL001W, strain dnm1, active compounds read low 0.96 | S. cerevisiae deletion strains, locus YLL026W, active compounds read low 0.978 | S. cerevisiae deletion strains, locus YLL041C, strain sdh2, active compounds read low 0.995 | S. cerevisiae deletion strains, locus YLR027C, strain aat2, active compounds read low 0.992 | S. cerevisiae deletion strains, locus YLR039C, strain RIC1, active compounds read low 0.676 | S. cerevisiae deletion strains, locus YLR058C, strain SHM2, active compounds read low 0.941 | S. cerevisiae deletion strains, locus YLR102C, strain apc9, active compounds read low 0.943 | S. cerevisiae deletion strains, locus YLR113W, strain HOG1, active compounds read low 0.901 | S. cerevisiae deletion strains, locus YLR258W, strain gsy2, active compounds read low 0.918 | S. cerevisiae deletion strains, locus YLR262C, strain YPT6 (second series), active compounds read low 0.972 | S. cerevisiae deletion strains, locus YLR262C, strain YPT6, active compounds read low 0.733 | S. cerevisiae deletion strains, locus YLR268W, strain sec22, active compounds read low 0.894 | S. cerevisiae deletion strains, locus YLR330W, strain CHS5, active compounds read low 0.959 | S. cerevisiae deletion strains, locus YLR342W, strain FKS1 (second series), active compounds read low 0.938 | S. cerevisiae deletion strains, locus YLR342W, strain FKS1, active compounds read low 1.01 | S. cerevisiae deletion strains, locus YLR357W, strain rsc2, active compounds read low 0.929 | S. cerevisiae deletion strains, locus YLR370C, strain arc18, active compounds read low 0.934 | S. cerevisiae deletion strains, locus YLR371W, strain rom2, active compounds read low 0.952 | S. cerevisiae deletion strains, locus YLR384C, strain iki3, active compounds read low 1 | S. cerevisiae deletion strains, locus YML016C, strain PPZ1, active compounds read low 0.977 | S. cerevisiae deletion strains, locus YML120C, strain ndi1, active compounds read low 0.951 | S. cerevisiae deletion strains, locus YML124C, strain tub3, active compounds read low 0.955 | S. cerevisiae deletion strains, locus YMR058W, strain fet3, active compounds read low 0.939 | S. cerevisiae deletion strains, locus YMR078C, strain ctf18, active compounds read low 0.935 | S. cerevisiae deletion strains, locus YMR125W, strain sto1, active compounds read low 0.982 | S. cerevisiae deletion strains, locus YMR129W, active compounds read low 0.989 | S. cerevisiae deletion strains, locus YMR205C, strain PFK2, active compounds read low 0.967 | S. cerevisiae deletion strains, locus YMR223W, strain ubp8, active compounds read low 0.938 | S. cerevisiae deletion strains, locus YMR231W, strain pep5, active compounds read low 1.01 | S. cerevisiae deletion strains, locus YMR307W, strain GAS1, active compounds read low 0.707 | S. cerevisiae deletion strains, locus YNL067W, strain RPL9B, active compounds read low 0.897 | S. cerevisiae deletion strains, locus YNL153C, strain GIM3, active compounds read low 0.936 | S. cerevisiae deletion strains, locus YNL183C, strain NPR1, active compounds read low 0.858 | S. cerevisiae deletion strains, locus YNL209W, strain ssb2, active compounds read low 0.95 | S. cerevisiae deletion strains, locus YNL250W, strain rad50, active compounds read low 0.978 | S. cerevisiae deletion strains, locus YNL271C, strain bni1, active compounds read low 0.955 | S. cerevisiae deletion strains, locus YNL298W, strain CLA4, active compounds read low 0.925 | S. cerevisiae deletion strains, locus YNR049C, strain mso1, active compounds read low 0.964 | S. cerevisiae deletion strains, locus YNR052C, strain pop2, active compounds read low 0.98 | S. cerevisiae deletion strains, locus YOL012C, strain htz1 0.544 | S. cerevisiae deletion strains, locus YOL147C, strain pex11, active compounds read low 0.943 | S. cerevisiae deletion strains, locus YOR001W, strain rrp6, active compounds read low 0.962 | S. cerevisiae deletion strains, locus YOR061W, strain CKA2, active compounds read low 0.967 | S. cerevisiae deletion strains, locus YOR069W, strain VPS5, active compounds read low 0.985 | S. cerevisiae deletion strains, locus YOR070C, strain gyp1, active compounds read low 0.932 | S. cerevisiae deletion strains, locus YOR080W, strain dia2, active compounds read low 1.02 | S. cerevisiae deletion strains, locus YOR083W, strain WHI5, active compounds read low 0.928 | S. cerevisiae deletion strains, locus YOR106W, strain vam3, active compounds read low 0.954 | S. cerevisiae deletion strains, locus YOR136W, strain idh2, active compounds read low 0.948 | S. cerevisiae deletion strains, locus YOR144C, strain elg1, active compounds read low 0.947 | S. cerevisiae deletion strains, locus YOR231W, strain MKK1, active compounds read low 0.909 | S. cerevisiae deletion strains, locus YOR265W, strain rbl2, active compounds read low 0.987 | S. cerevisiae deletion strains, locus YOR316C, strain cot1, active compounds read low 0.947 | S. cerevisiae deletion strains, locus YPL051W, strain arl3, active compounds read low 0.957 | S. cerevisiae deletion strains, locus YPL106C, strain sse1, active compounds read low 0.926 | S. cerevisiae deletion strains, locus YPL240C, strain hsp82, active compounds read low 0.973 | S. cerevisiae deletion strains, locus YPL241C, strain CIN2, active compounds read low 0.977 | S. cerevisiae deletion strains, locus YPL256C, strain CLN2, active compounds read low 0.881 | S. cerevisiae deletion strains, locus YPR119W, strain clb2, active compounds read low 0.941 | S. cerevisiae deletion strains, locus YPR141C, strain kar3, active compounds read low 0.967 | S. cerevisiae deletion strains, locus YPR163C, strain tif3, active compounds read low 0.931 | S. cerevisiae deletion strains, locus YPR167C, strain met16, active compounds read low 0.94 | S. cerevisiae deletion strains, strain wtn01, active compounds read low 0.915 | S. cerevisiae strains, strain wild type, active compounds read low 0.952
active: S. cerevisiae deletion strains, locus YJR075W, strain HOC1, active compounds read low 0.85 | S. cerevisiae deletion strains, locus YKL009W, strain mrt4, active compounds read low 0.848 | S. cerevisiae deletion strains, locus YKR001C, strain vps1, active compounds read low 0.794 | S. cerevisiae deletion strains, locus YLR221C, strain rsa3, active compounds read low 0.871 | S. cerevisiae deletion strains, locus YLR320W, strain mms22, active compounds read low 0.832 | S. cerevisiae deletion strains, locus YLR418C, strain cdc73, active compounds read low 0.682 | S. cerevisiae deletion strains, locus YML032C, strain rad52, active compounds read low 0.897 | S. cerevisiae deletion strains, locus YNL071W, strain lat1, active compounds read low 0.809 | S. cerevisiae deletion strains, locus YNL233W, strain BNI4, active compounds read low 0.832 | S. cerevisiae deletion strains, locus YNL248C, strain rpa49, active compounds read low 0.862 | S. cerevisiae deletion strains, locus YNL307C, strain MCK1, active compounds read low 0.576 | S. cerevisiae deletion strains, locus YNL322C, strain KRE1 (second series), active compounds read low 0.888 | S. cerevisiae deletion strains, locus YOL006C, strain TOP1, active compounds read low 0.463 | S. cerevisiae deletion strains, locus YOR184W, strain ser1, active compounds read low 0.756 | S. cerevisiae deletion strains, locus YOR270C, strain vph1, active compounds read low 0.635 | S. cerevisiae deletion strains, locus YOR290C, strain snf2, active compounds read low 0.857 | S. cerevisiae deletion strains, locus YPL078C, strain atp4, active compounds read low 0.83
